Out of some 27,000 compounds screened, about 120 (0.44%) were called active. No stated cut-off is given here; in the data, active means inhibition above about 20%; inconclusive means no clear call, values can overlap the other calls; inactive means below that. This excerpt belongs to a sample that is enriched for actives.

The target in this assay is Serine/threonine-protein kinase 33 (Homo sapiens) (UniProt Q9BYT3). Briefly: STK33 kinase inhibitors, primary screen, biochemical, luminescence, ADP-Glo, MBP substrate (AID 2322). Particulars: at 12.5 µM, active compounds read high. A general note: ADP-Glo turns the ADP formed in a reaction into a luminescent signal.
Sequence of Serine/threonine-protein kinase 33 (Homo sapiens) (Q9BYT3 whole entry, looked up): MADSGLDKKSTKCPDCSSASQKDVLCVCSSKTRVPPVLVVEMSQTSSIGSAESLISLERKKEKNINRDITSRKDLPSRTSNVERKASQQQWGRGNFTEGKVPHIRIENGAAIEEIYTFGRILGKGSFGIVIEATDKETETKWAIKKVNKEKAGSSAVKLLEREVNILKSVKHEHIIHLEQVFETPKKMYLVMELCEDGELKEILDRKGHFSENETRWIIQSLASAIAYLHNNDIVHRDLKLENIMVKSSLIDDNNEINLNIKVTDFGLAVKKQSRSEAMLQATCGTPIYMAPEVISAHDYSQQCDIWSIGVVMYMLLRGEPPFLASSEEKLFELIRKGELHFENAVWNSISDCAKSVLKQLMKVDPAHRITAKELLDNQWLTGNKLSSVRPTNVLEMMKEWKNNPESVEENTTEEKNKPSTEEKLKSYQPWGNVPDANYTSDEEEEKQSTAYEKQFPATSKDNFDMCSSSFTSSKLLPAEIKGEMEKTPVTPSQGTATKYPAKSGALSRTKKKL
As usually defined, the inhibition is the drop in the measured response relative to a control, in per cent. Regarding `Cc1cccc(C)c1NC(=O)CSc1nc(O)cc(=O)[nH]1`, the inhibition is -1.7% (inactive).
As for `COc1ccc(NC(=O)CSc2nncc3ccccc23)c([N+](=O)[O-])c1`, the inhibition was -3.11% (inactive).
Then `C[C@H]1CN([C@@H](C)CO)C(=O)c2cc(NC(=O)Cc3cn(C)c4ccccc34)ccc2O[C@H]1CN(C)CC1CCCCC1`, with 0.289% (inactive).
Then `Cc1nc2ccccc2n1CC(O)COc1ccc(C2C=CCC2)cc1` (centres undefined), with -1.35% (inactive); and `CCOC(=O)CCSc1nnc2c3ccccc3n(C)c2n1`, with 0.466% (inactive).
Then `O=c1[nH]nc(-c2ccc(NCc3cccnc3)c([N+](=O)[O-])c2)c2ccccc12`, with 0.832% (inactive); and `C=CCn1c(SCc2nc3ccccc3[nH]2)nnc1-c1cccc(C)c1`, with -1.59% (inactive).
Take `O=C(c1ccc(NCc2cccnc2)c([N+](=O)[O-])c1)N1CCCCC1`: the inhibition is 2.99% (inactive).
Then `Cc1ccc(-c2nc3cc(NC(=O)COc4ccc([N+](=O)[O-])cc4)ccc3o2)cc1C`, with 0.362% (inactive); and `Cc1ccc(NC(=O)COc2ccccc2C)c([N+](=O)[O-])c1`, with 0.544% (inactive); and `C[C@@H]1CCCCO[C@H](CN(C)C(=O)NC2CCCCC2)[C@@H](C)CN([C@H](C)CO)C(=O)c2cc(NS(=O)(=O)c3ccc(F)cc3)ccc2O1`, with -0.501% (inactive).
Then `Cc1noc(C)c1S(=O)(=O)Nc1ccc2c(c1)CC(=O)N([C@H](C)CO)C[C@@H](C)[C@@H](CN(C)Cc1ccc(C(=O)O)cc1)O2`, with 0.587% (inactive); and `COc1ccccc1NC(=O)CCC(=O)c1ccc(C)cc1`, with 0.187% (inactive); and `O=C1c2c(O)cc(O)cc2O[C@@H](c2ccc(O)cc2)[C@@H]1c1c(O)cc(O)c2c(=O)cc(-c3ccc(O)cc3)oc12`, with 6.09% (inactive).
Then `O=C(NCCN1CCOCC1)C(=O)NCC1COc2ccccc2O1` (centres undefined), with 2.08% (inactive); and `CS(=O)(=O)N(CC(=O)Nc1ccc(F)cc1F)c1cc(Cl)c(Cl)cc1Cl`, with -1.13% (inactive).
Take `CC(C)CN1C(=O)[C@@]2(Cc3ccccc31)c1ccccc1C(=O)N(C1CCCCC1)[C@H]2c1ccc(CO)cc1`: the inhibition was -0.707% (inactive).
With `O=C(Cn1ccc([N+](=O)[O-])n1)NCc1cccs1`, the inhibition was 4.56% (inactive).
Then `COc1ccc(N(CC(=O)Nc2ccc(F)c(F)c2)S(C)(=O)=O)cc1OC`, with 0.788% (inactive); and `COc1ccc(NC(=O)CN2CCN(S(=O)(=O)c3ccc4ccccc4c3)CC2)cc1`, with -0.51% (inactive).
Then `O=C(CSc1nc2sc3c(c2c(=O)[nH]1)CCC3)Nc1ccccc1C(F)(F)F`, with -3.77% (inactive); and `CCn1c(SCC(=O)Nc2cc(Cl)ccc2OC)nnc1-c1ccc(Br)cc1`, with 1.48% (inactive).
Then `C[C@@H]1CN([C@@H](C)CO)C(=O)CCCn2cc(nn2)CO[C@@H]1CN(C)S(=O)(=O)c1ccccc1C#N`, with -7.04% (inactive); and `COc1ccc(C(C)=O)cc1CSc1nnc(-c2ccc(Br)cc2)n1-c1ccccc1`, with -0.65% (inactive); and `C[C@@H]1CN([C@H](C)CO)C(=O)Cc2cc(NC(=O)Nc3ccc4c(c3)OCO4)ccc2O[C@@H]1CN(C)C(=O)Nc1ccccc1`, with 0.707% (inactive).
As for `CN(CC(=O)Nc1ccc(Br)cc1)S(=O)(=O)c1ccc2ccccc2c1`, the inhibition is -0.268% (inactive).
Then `O=C(Oc1ccccc1)c1cccc(COC(=O)c2cc3ccccc3oc2=O)c1`, with -1.52% (inactive); and `COc1cc(-c2nc3ccccc3s2)ccc1OCC(=O)Nc1ccc(C)cc1`, with 1.24% (inactive).
For `COc1cc(OC)c(C2=NOC(C(=O)Nc3cccnc3)C2)cc1Cl` (centres undefined), the inhibition was -2.64% (inactive).
Then `COc1cc(/C=C2\Oc3cc(O)cc(O)c3C2=O)ccc1O`, with 80.7% (active); and `Cc1ccccc1OCC(=O)Nc1cc(-c2nc3ccccc3s2)c(Cl)cc1Cl`, with -0.293% (inactive).
Then `CCC(O)c1ccc2c(=O)c(-c3ccccc3F)coc2c1` (centres undefined), with 1.14% (inactive); and `COc1ccc(N2C(=O)CC(SCC(=O)Nc3ccccc3F)C2=O)cc1` (centres undefined), with 0.679% (inactive); and `C[C@H]1CN([C@@H](C)CO)C(=O)CCCn2nncc2CO[C@H]1CN(C)Cc1ccc2c(c1)OCO2`, with 5.15% (inactive).
Then `CCCn1c2ccccc2c2nnc(SCC(=O)Nc3cccc4ccccc34)nc21`, with 0.6% (inactive).
Consider `O=C(CSc1nnc(-c2ccccn2)n1-c1ccccc1)Nc1ccc2cn[nH]c2c1`, for which the inhibition is 0.339% (inactive).
Then `N#Cc1c(NC(=O)C2CC(Cl)=CCC2C(=O)O)sc2c1CCC2` (centres undefined), with -3.84% (inactive); and `O=[N+]([O-])c1ccc(NCCNCc2cccnc2)cc1`, with 0.298% (inactive); and `CCOc1ccccc1NC(=O)C1C(C(=O)O)C2C=CC1C21CC1` (centres undefined), with -4.9% (inactive).
As to `COc1ccc(N(C(C)C(=O)Nc2cccc(Br)c2)S(C)(=O)=O)cc1` (centres undefined), the inhibition was -0.0651% (inactive).
Then `O=C(COc1ccc2oc3c(c2c1)CCCC3)Nc1cccnc1`, with -2.38% (inactive); and `c1ccc(Cn2c3ccccc3c3nnc(SCc4ccc5nonc5c4)nc32)cc1`, with 2.04% (inactive).
Then `CC(C)N1C(=O)[C@@]2(Cc3ccccc31)c1ccccc1C(=O)N(C1CCCCC1)[C@H]2c1ccc(CO)cc1`, with 4.98% (inactive); and `O=C(CCn1nc(-c2ccc(Cl)cc2)c2ccccc2c1=O)Nc1cccc(C(F)(F)F)c1`, with 0.989% (inactive).
Then `O=C1c2ccccc2C(=O)N1CCCc1nc2ccccc2c(=O)n1-c1nc2ccccc2s1`, with -0.682% (inactive); and `COC(=O)c1ccc(NC(=O)CSc2nc(-c3ccccc3)c(-c3ccccc3)[nH]2)cc1`, with 0.633% (inactive).
As for `Cc1ccc(OCC(=O)Nc2cccc(NC(=O)c3ccco3)c2)cc1C`, the inhibition was 3.45% (inactive).
Then `Cc1noc(C)c1NC(=O)Nc1ccc2c(c1)C(=O)N([C@H](C)CO)C[C@H](C)[C@@H](CN(C)Cc1ccc3c(c1)OCO3)OCCCC[C@@H](C)O2`, with -1.44% (inactive); and `C[C@@H]1CN([C@H](C)CO)C(=O)CCCn2nncc2CO[C@@H]1CN(C)S(=O)(=O)c1cccc(C#N)c1`, with -5.23% (inactive).

The record behind these values is PubChem BioAssay AID2322 (Broad Institute, 2010).
